Measured values taken from PubChem BioAssay AID504454 (NMMLSC, 2011).
Out of some 340,000 compounds screened, about 1,400 (0.41%) were called active.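 Rule for the calls: active = response above a set limit, near 3 SD of response in nonfluorescent compounds (cut at about 42% in these data); inactive = the rest.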 The full list was thinned out, with actives kept by preference.

biological target: Beta-2 adrenergic receptor (Homo sapiens) (UniProt P07550); experiment: beta2AR agonists driving receptor internalization, primary screen, cell-based, FAP fluorogen, flow cytometry (AID 504454); conditions: Am2.2-beta2AR cells, stronger effect = higher value, concentration not given here
Sequence (P07550 whole entry, looked up): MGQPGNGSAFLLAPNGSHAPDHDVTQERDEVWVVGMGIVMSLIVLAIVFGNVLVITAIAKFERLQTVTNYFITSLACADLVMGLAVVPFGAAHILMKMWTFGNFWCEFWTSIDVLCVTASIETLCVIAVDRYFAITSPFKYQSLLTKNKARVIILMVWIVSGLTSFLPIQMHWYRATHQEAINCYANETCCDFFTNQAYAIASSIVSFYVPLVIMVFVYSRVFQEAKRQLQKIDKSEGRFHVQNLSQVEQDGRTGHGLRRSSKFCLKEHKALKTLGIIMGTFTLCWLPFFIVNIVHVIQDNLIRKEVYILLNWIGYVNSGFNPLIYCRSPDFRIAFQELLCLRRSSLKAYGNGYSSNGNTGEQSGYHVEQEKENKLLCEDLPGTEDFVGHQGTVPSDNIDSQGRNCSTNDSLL

Structure (SMILES) | response
O=C(NCCCn1ccnc1)Nc1ccc(Cl)cc1Cl | -0.95% (inactive)
CC(C)NC(=O)COCc1cc(-c2ccc3c(c2)OCO3)on1 | -5.4% (inactive)
O=C(Nc1ccccc1Cl)/C(Cl)=C(\Cl)S(=O)c1ccccc1 (stereo not given) | 56.9% (active)
Cc1ccc(SCC(=O)N2CCN(c3ccc(F)cc3)CC2)cc1 | -23.7% (inactive)
COC(=O)c1ccc(Sc2ccc(F)cc2)c(N)c1 | -3.98% (inactive)
Cc1nc(-c2ccc(Cl)cc2)sc1C1(C)CC(c2ccc(Br)cc2)=NO1 (stereo not given) | -4.06% (inactive)
CCCN(Cc1cc2cccc(C)c2[nH]c1=O)S(C)(=O)=O | 9.7% (inactive)
O=C(Nc1ccc(C(=O)NCc2ccccc2Cl)cc1)C1=CSCCO1 | -0.39% (inactive)
CC(C)(C)OC(=O)N1CCC(NC(=O)c2[nH]cnc2C(=O)N[C@@H](Cc2ccccc2)C(=O)OCc2ccccc2)CC1 | 78.6% (active)
COc1cc(C#Cc2ccc3cc(CCCO)oc(=O)c3c2)cc(OC)c1 | 45.9% (active)
COc1ccc(CCNC(=O)C2CCN(c3nn4c(=O)cc(C)nc4s3)CC2)cc1OC | 2.26% (inactive)
CCN1CCC2(CC1)N=C(c1ccc(F)cc1)C(=S)N2C(=O)c1ccc(C)cc1 | 85.6% (active)
CCOC(=O)[C@H]1[C@H]2COc3ccc(OC)cc3[C@@H]2N2C(=O)c3ccc(F)cc3NC(=O)[C@@]12C | -0.05% (inactive)
O=S(=O)(Cc1cc(Sc2ccccc2)nc(-c2ccccc2)n1)c1ccccc1 | 7.22% (inactive)
O=C(/C=C/Sc1ncn[nH]1)c1ccc(Cl)cc1 | 78.1% (active)
C/C(CC1CC(C)(C)OC1=O)=N/Nc1nc(-c2ccccc2)cs1 (stereo not given) | 4.49% (inactive)
NC(=O)c1ccsc1NC(=O)COC(=O)Cc1n[nH]c(=O)c2ccccc12 | -0.52% (inactive)
CCCN(CCC)S(=O)(=O)c1ccc(C(=O)NNC(=O)c2cc(OC)c(OC)c(OC)c2)cc1 | 4.58% (inactive)
CCn1cc(/C=C(\NC(=O)c2ccc(C)cc2)C(=O)NCCN2CCOCC2)c2ccccc21 | 4.83% (inactive)
C#CCOCCOCCOCCNc1nc(N2CCN(C(=O)[C@H](CCC(=O)O)n3cc(CN)nn3)CC2)nc(N2CCN(C(=O)[C@H](CCC(=O)O)n3cc(CN)nn3)CC2)n1 | -3.45% (inactive)
CC(C)c1ccc(NC(=O)[C@@H](NC(=O)N2CC(=O)Nc3ccccc32)C(C)C)cc1 | -13% (inactive)
Brc1ccccc1CN1CCC(Cc2ccccc2)CC1 | 4.82% (inactive)

Structure (SMILES) | response
COc1ccnc(Oc2ccccc2)c1-c1ncn[nH]1 | 1.34% (inactive)
CCn1c(CNc2ccc(OC)cc2)nnc1SCC(=O)c1ccc(OC)cc1 | 6.23% (inactive)
Cc1nc2ccccc2c(C(=O)O)c1-c1ccccn1 | 5.02% (inactive)
O=C(N/C(=C/c1ccc(Cl)cc1)C(=O)N1CCCCC1)c1ccco1 | 6.34% (inactive)
O=C(c1ccccc1)c1ccc2nc(N3CCCCC3)c3nncn3c2c1 | -11.4% (inactive)
COc1ccc2c(c1OC)C(=O)N(c1ccc(O)cc1)C2 | 5.16% (inactive)
O=C(Nc1ccc(Br)cc1)C1CCC(=O)N1Cc1ccccc1Cl (stereo not given) | -2.28% (inactive)
CC[n+]1cc(C)ccc1/C=C/c1ccc(N(C)C)cc1 | -468% (inactive)
Cc1ccc(CN2CCN(/N=C/c3cccnc3)CC2)c(C)c1 | 4.74% (inactive)
COc1ccc(OC(C)C(=O)Nc2cccnc2)cc1 (stereo not given) | -1.88% (inactive)
CSc1ccc(S(=O)(=O)N2CCC(C(=O)NCCc3ccccc3)CC2)cc1 | 21.2% (inactive)
C=CCNC(=O)C1CC=CCC1C(=O)O (stereo not given) | -0.29% (inactive)
Cc1cc(N2CCOCC2)nc(-c2ccc(Br)cc2)n1 | -1.94% (inactive)
CC(C)CC(=O)NC(=S)NNC(=O)c1cccc([N+](=O)[O-])c1 | -4.1% (inactive)
CC(=O)Nc1ccc(S(=O)(=O)N2CCN(CCCOc3cc(C)ccc3C)CC2)cc1 | 3.77% (inactive)
CCC(CC)NC(=O)/C=C/c1cccc([N+](=O)[O-])c1 | -1.38% (inactive)
CCn1c(SCC(=O)NC2CC2)nnc1-c1ccccn1 | -5.81% (inactive)
CCc1ccccc1NC(=O)[C@@H]1CCC(=O)N1C1OC(=O)c2c1ccc(OC)c2OC (stereo not given in full) | 11.2% (inactive)
Cc1n[nH]c(=O)c2c1nnn2Cc1ccc(F)cc1 | 2.64% (inactive)
Nc1cc(N2CCCCCC2)c2nonc2c1[N+](=O)[O-] | 7.26% (inactive)
CCN1CCN(C(=O)CSc2ccc(C)cc2)CC1 | 11.4% (inactive)
CCN(CC)c1ccc(C(=O)OCC(=O)c2ccco2)cc1 | 4.24% (inactive)

Structure (SMILES) | response
C#CCOCCOCCOCCNc1nc(N2CCN(C(=O)CCCCCCCCCCNC(=O)[C@H](CCCCN)n3cc(C)nn3)CC2)nc(N2CCN(C(=O)CCCCCCCCCCNC(=O)[C@H](CO)n3cc(CCCSC)nn3)CC2)n1 | 77% (active)
O=C1c2ccccc2C(=O)N1CCC#Cc1ccc2cc(C3(O)CCCCC3)oc(=O)c2c1 | 5.43% (inactive)
CCCCCc1ccc(-c2ccc(C(=O)O)cc2)nc1 | -1.17% (inactive)
CC(C)(C)OC(=O)CNC(=O)c1[nH]cnc1C(=O)N[C@@H](Cc1ccccc1)C(=O)OCc1ccccc1 | 10.2% (inactive)
CCOC(=O)N/N=C/c1cn(Cc2ccccc2Cl)c2ccccc12 | -0.12% (inactive)
CC(=O)Nc1ccc(NC(=O)C2CCCN(S(=O)(=O)c3ccc(Cl)cc3)C2)cc1 (stereo not given) | -2.61% (inactive)
c1ccc(CC2CCN(c3nc4ccccc4n4cnnc34)CC2)cc1 | 68% (active)
COc1cc(O)c2c(=O)c3c(O)c(O)ccc3oc2c1OC | 27.1% (inactive)
Cc1c(/C=N/N2C(=O)C3C4C=CC(C4)C3C2=O)c2ccccc2n1C (stereo not given) | -4.99% (inactive)
COc1ccc(OC)c(CCNC(=O)CCn2ccc3cc(S(=O)(=O)N4CCCC4)ccc32)c1 | 1.18% (inactive)
CCCCCCSc1ccc(-c2nc3ccc(Cl)cn3c2NCc2ccccc2)cc1 | -5.85% (inactive)
COc1cc(C(C(=O)NC2CCCC2)N(C(=O)c2ccco2)c2ccccc2C(C)=O)cc(OC)c1OC (stereo not given) | 2.2% (inactive)
Cc1cc(C)c(S(=O)(=O)n2cc(C(C)C(N)C(=O)O)c3ccccc32)c(C)c1 (stereo not given) | 3.12% (inactive)
O=S(=O)(Nc1ccc2[nH]ncc2c1)c1ccccc1Cl | 60.7% (active)
COc1ccc(CC(=O)Nc2nc(-c3ccc(F)c(F)c3)cs2)cc1OC | 44% (active)
CC(Cc1cccs1)NC(=O)c1cccc(Cl)c1 (stereo not given) | 5.14% (inactive)
CCN1CCC(O)(/C=C/c2ccc(C)cc2)C(C(=O)/C=C/c2ccc(C)cc2)C1 (stereo not given) | 52.9% (active)
C#CCOCCOCCOCCNc1nc(N2CCN(C(=O)C([C@@H](C)O)n3cc([C@@H](N)CCCCN)nn3)CC2)nc(N2CCN(C(=O)[C@H](CCCCN)n3cc(CN)nn3)CC2)n1 (stereo not given in full) | 1.85% (inactive)
Cc1ccc(Cl)cc1NC(=O)CN1CCN(S(=O)(=O)N2CCOCC2)CC1 | 81.7% (active)
CC1(C)C=Cc2c(ccc3c2OC[C@@H](c2ccc(O)cc2O)C3)O1 | 45% (active)
Clc1ccc2nc(-c3ccccc3)nc(C(Cl)Cl)c2c1 | 50% (active)
O=C(CN1CCN(c2cccc(Cl)c2)CC1)Nc1ccc(S(=O)(=O)N2CCOCC2)cc1 | -2.92% (inactive)

Structure (SMILES) | response
CN(CCCNC(=O)CN1C(=O)CC(C)(C)S(=O)(=O)c2ccccc21)C1CCCCC1 | -2.22% (inactive)
Cc1nnc(SCC(=O)N2c3ccccc3C(C)(c3ccc(Cl)cc3)CC2(C)C)s1 (stereo not given) | 5.93% (inactive)
C=CCNC(=O)COC(=O)c1ccccc1C(=O)N(C)C1CCCCC1 | 2.56% (inactive)
S=c1[nH]nc(Nc2ccccc2)s1 | 16.4% (inactive)
COc1cccc(Cn2cc(/C=N/NC(=O)c3cc(O)cc(O)c3)c3ccccc32)c1 | 3.63% (inactive)
CC(C)CCN(C(=O)c1csnn1)C(C(=O)NC1CCCC1)c1ccccc1 (stereo not given) | 7.85% (inactive)
Clc1cccc(-c2nc(NCC3CCCO3)c3ccccc3n2)c1 (stereo not given) | -5.27% (inactive)
CC(=O)c1ccc(NC(=O)c2ccc3c(Cl)c4c(nc3c2)CCCC4)cc1 | 60.5% (active)
COc1ccc(Cl)cc1NC(=O)CN1CCN(C(=O)N2CCOCC2)CC1 | 1.88% (inactive)
CCCOc1ccc(C(=O)C(CCC(CNCC)C(=O)c2ccc(OCCC)cc2)CNCC)cc1 (stereo not given) | 46.1% (active)
Cc1nc2ccccc2c(-c2ccccc2)c1C(=O)c1ccccc1 | 105% (active)
COc1ccc(CCNC(=O)C(=O)Nc2ccc3nc4n(c(=O)c3c2)CCCCC4)cc1OC | -7.18% (inactive)
CCC(C)(C)NC(=O)CN(C(=O)C(=O)Nc1ccc2c(c1)OCCO2)C(C)(C)CC | 0.65% (inactive)
CC(C)(CSc1nncn1/N=C/c1ccco1)NS(=O)(=O)c1ccc(Cl)cc1 | 45.9% (active)
COc1cc(/C=C2\Oc3ccc(C#Cc4ccc(O)cc4)cc3C2=O)cc(OC)c1 | -8.05% (inactive)
CCN(CC)S(=O)(=O)c1ccc(N2CCCC2)c(NC(=O)c2ccc([N+](=O)[O-])o2)c1 | 5.38% (inactive)
CCCCNc1c(-c2ccc(OC)c(Sc3ccc(OC)cc3)c2)nc2ccc(Cl)cn12 | 23% (inactive)
COc1ccc(CCNC(=O)c2ccc3c(c2)NC(=O)C(N2CCOCC2)S3)cc1OC (stereo not given) | 3.69% (inactive)
O=C(/C=C/c1ccco1)NC(=S)N1CCCCC1 | 88.5% (active)
